This passage reports Potency and outcome results from PubChem BioAssay (NCATS).

Test [1] is described as follows: qHTS for Inhibitors of the Functional Ribonucleoprotein Complex (vRNP) of Lassa (LASV) Arenavirus: LASV Primary Screen - GLuc reporter signal (AID 1347082; calls by dose curve; tested in HEK293 reporter line; note: series mostly up to about 57 µM; nearly all actives have a fitted effect of over 60% in size).
A short description of test [2]: qHTS for Inhibitors of the Functional Ribonucleoprotein Complex (vRNP) of Lassa (LASV) Arenavirus: Viability assay - alamar blue signal for LASV Primary Screen (AID 1347083; calls by dose curve; tested in HEK293 reporter line; note: nearly all actives have a fitted effect of over 80% in size; note: potency is the fitted concentration of half-maximal effect). In general terms: qHTS replaces the single test concentration by a dilution series.
The target in test [3] is Tyrosine-protein phosphatase non-receptor type substrate 1 (Homo sapiens) + Leukocyte surface antigen CD47 (Homo sapiens) (UniProt P78324+Q08722). In words: CD47-SIRPalpha protein protein interaction - Alpha assay qHTS validation (AID 1347059).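 Note: bead proximity luminescence from CD47 binding SIRPalpha after compound preincubation with SIRPalpha.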 In outline:
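Biotinylated Avi-tagged SIRPalpha (25 nM) preincubated 30 min with compound, then His-tagged CD47 (12.5 nM) added 30 min; AlphaScreen with Ni-NTA acceptor and streptavidin donor beads. PBS pH 7.4, 0.05% IGEPAL, room temperature; 7-point titrations.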

In test [4] the target is Parathyroid hormone/parathyroid hormone-related peptide receptor (Homo sapiens) (UniProt Q03431). In words: qHTS for PTHR1 Agonists: Optimization Screen against the NCGC LOPAC library (AID 1347079).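 Note: GloSensor cAMP luminescence in HEK-293 GP2 cells expressing human PTHR1 with IBMX.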 In outline:
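Agonist readout: GloSensor cAMP luminescence, read after 15 min at room temperature. HEK-293-derived GP2 line carries PTHR1; compounds tested as a titration for 1 hr at 37C in presence of IBMX. M-PTH (1-15) served as control.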

Test [5] is described as follows: qHTS for Inhibitors of the Functional Ribonucleoprotein Complex (vRNP) of Lymphocytic Choriomeningitis Arenaviruses (LCMV): Viability assay - alamar blue signal for LCMV Primary Screen (AID 1347085; calls by dose curve; tested in HEK293 reporter line; note: nearly all actives have a fitted effect of over 80% in size; note: potency is the fitted concentration of half-maximal effect).
For test [6], the target named is Nucleoprotein (Lymphocytic choriomeningitis virus (strain Armstrong)) (UniProt P09992). The test can be described thus: qHTS for Inhibitors of the Functional Ribonucleoprotein Complex (vRNP) of Lymphocytic Choriomeningitis Arenaviruses (LCMV): LCMV Primary Screen - GLuc reporter signal (AID 1347086; calls by dose curve; note: series mostly up to about 57 µM; nearly all actives have a fitted effect of over 70% in size).
The nature of test [7]: qHTS of pediatric cancer cell lines to identify multiple opportunities for drug repurposing: Primary screen for TC32 cells (AID 1347089). Note: nearly all actives have a fitted effect of over 60% in size. In outline:
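Luminescent ATP read-out (CellTiter-Glo) of metabolically active TC32 cells after 48 h exposure. Concentration-response curves came from 11-point (MIPE, 0.78 nM–46 µM) or 8-point (NPC, 0.59 nM–46 µM) primary titrations; follow-up used 11 points.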

The nature of test [8]: qHTS of pediatric cancer cell lines to identify multiple opportunities for drug repurposing: Primary screen for DAOY cells (AID 1347090). Note: series mostly up to about 46 µM; nearly all actives have a fitted effect of over 55% in size. In outline:
(§1)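 Viability measured as metabolically active cells via CellTiter-Glo luminescence following 48 hours of compound exposure, 11-point dilutions in confirmatory testing. 500-1,000 cells/well plated 5 hours before dosing; controls were DMSO and 2.3 µM bortezomib.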

The nature of test [9]: qHTS of pediatric cancer cell lines to identify multiple opportunities for drug repurposing: Primary screen for SJ-GBM2 cells (AID 1347091). In outline: as §1
The nature of test [10]: qHTS of pediatric cancer cell lines to identify multiple opportunities for drug repurposing: Primary screen for A673 cells (AID 1347092). Note: nearly all actives have a fitted effect of over 45% in size. In outline: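 Cell viability of A673 measured by CellTiter-Glo ATP luminescence after 48 hours compound exposure. Dilution series spanned 0.78 nM to 46 µM (MIPE, 11-point) or 0.59 nM to 46 µM (NPC, 8-point); bortezomib 2.3 uM positive control.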

A short description of test [11]: qHTS of pediatric cancer cell lines to identify multiple opportunities for drug repurposing: Primary screen for SK-N-MC cells (AID 1347093). Note: series mostly up to about 46 µM. In outline: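 Metabolically active cells were quantified by ATP-dependent luminescence (CellTiter-Glo, 15 min at room temperature) following 48 h treatment. Cells had been plated at 500-1,000 per well and settled for 5 h beforehand.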

The nature of test [12]: qHTS of pediatric cancer cell lines to identify multiple opportunities for drug repurposing: Primary screen for BT-37 cells (AID 1347094). Note: series mostly up to about 57 µM. In outline:
(§2)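 Viability was measured as metabolically active cells after 48 hours of treatment, read by CellTiter-Glo luminescence. Compounds were tested at multiple final concentrations, giving concentration-response curves.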

Test [13] is described as follows: qHTS of pediatric cancer cell lines to identify multiple opportunities for drug repurposing: Primary screen for NB-EBc1 cells (AID 1347095). In outline: as §2
A short description of test [14]: qHTS of pediatric cancer cell lines to identify multiple opportunities for drug repurposing: Primary screen for U-2 OS cells (AID 1347096). Note: nearly all actives have a fitted effect of over 50% in size. In outline: (§3)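 Viability after 48 h compound treatment at 37C, 500-1,000 cells/well, read as ATP luminescence with CellTiter-Glo. Primary screens used 11-point (MIPE, 0.78 nM-46 µM) or 8-point (NPC, 0.59 nM-46 µM) final concentrations; follow-up screens used 11-point dilutions.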

Test [15] can be described thus: qHTS of pediatric cancer cell lines to identify multiple opportunities for drug repurposing: Primary screen for Saos-2 cells (AID 1347097). Note: nearly all actives have a fitted effect of over 40% in size. In outline: as §2
The nature of test [16]: qHTS of pediatric cancer cell lines to identify multiple opportunities for drug repurposing: Primary screen for SK-N-SH cells (AID 1347098).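 Note: DMSO served as neutral control and bortezomib at 2.3 µM as positive control; nearly all actives have a fitted effect of over 65% in size.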 In outline:
(§4)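 Cells (500-1,000/well) rested 5 h, then received compounds for 48 h; metabolically active cells were measured by CellTiter-Glo luminescence. Final concentrations spanned up to 46 µM (MIPE, 11-point) or 0.59 nM-46 µM (NPC, 8-point) in primary screens, 11-point in follow-ups.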

Test [17] in a line: qHTS of pediatric cancer cell lines to identify multiple opportunities for drug repurposing: Primary screen for NB1643 cells (AID 1347099). Note: nearly all actives have a fitted effect of over 50% in size. In outline:
as §2

A short description of test [18]: qHTS of pediatric cancer cell lines to identify multiple opportunities for drug repurposing: Primary screen for LAN-5 cells (AID 1347100). In outline: as §3
The nature of test [19]: qHTS of pediatric cancer cell lines to identify multiple opportunities for drug repurposing: Primary screen for Rh18 cells (AID 1347102). Note: nearly all actives have a fitted effect of over 65% in size. In outline: as §3
Test [20] in a line: qHTS of pediatric cancer cell lines to identify multiple opportunities for drug repurposing: Primary screen for BT-12 cells (AID 1347101). Note: nearly all actives have a fitted effect of over 25% in size. In outline:
as §4

Results filed as inconclusive are left out. Calls of active or inactive are those of the source. Unless noted, calls come from the whole dose curve; as a rule, active = well fitted curve in the direction sought with a large enough effect; inconclusive = small, poorly fitted or top-dose-only effect, or another doubt; inactive = no such curve, though single readings can be large; an effect the other way counts as inactive or inconclusive.

Chain of Tyrosine-protein phosphatase non-receptor type substrate 1 (Homo sapiens) + Leukocyte surface antigen CD47 (Homo sapiens) (P78324 whole entry, looked up): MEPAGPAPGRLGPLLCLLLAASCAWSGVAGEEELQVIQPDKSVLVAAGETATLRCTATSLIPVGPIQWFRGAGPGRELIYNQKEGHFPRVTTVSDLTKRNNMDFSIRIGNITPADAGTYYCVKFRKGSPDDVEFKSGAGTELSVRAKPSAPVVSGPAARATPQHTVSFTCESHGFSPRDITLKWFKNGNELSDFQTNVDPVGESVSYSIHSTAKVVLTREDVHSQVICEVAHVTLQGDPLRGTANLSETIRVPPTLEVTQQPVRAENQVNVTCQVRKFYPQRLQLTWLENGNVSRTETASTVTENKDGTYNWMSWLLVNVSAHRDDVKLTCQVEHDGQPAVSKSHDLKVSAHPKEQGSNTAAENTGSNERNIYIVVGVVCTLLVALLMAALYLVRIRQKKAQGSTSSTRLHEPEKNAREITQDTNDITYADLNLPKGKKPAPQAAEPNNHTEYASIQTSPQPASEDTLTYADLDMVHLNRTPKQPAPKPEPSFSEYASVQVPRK
Chain of Tyrosine-protein phosphatase non-receptor type substrate 1 (Homo sapiens) + Leukocyte surface antigen CD47 (Homo sapiens) (Q08722 whole entry, looked up): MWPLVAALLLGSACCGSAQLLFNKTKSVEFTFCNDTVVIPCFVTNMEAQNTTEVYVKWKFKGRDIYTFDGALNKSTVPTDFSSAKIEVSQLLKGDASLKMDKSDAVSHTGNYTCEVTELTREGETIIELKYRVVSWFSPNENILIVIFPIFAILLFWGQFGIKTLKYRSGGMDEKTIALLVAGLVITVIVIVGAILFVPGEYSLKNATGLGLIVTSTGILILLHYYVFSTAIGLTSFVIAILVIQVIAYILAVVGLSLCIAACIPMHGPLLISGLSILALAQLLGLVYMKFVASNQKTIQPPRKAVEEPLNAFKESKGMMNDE
Chain of Nucleoprotein (Lymphocytic choriomeningitis virus (strain Armstrong)) (P09992 whole entry, looked up): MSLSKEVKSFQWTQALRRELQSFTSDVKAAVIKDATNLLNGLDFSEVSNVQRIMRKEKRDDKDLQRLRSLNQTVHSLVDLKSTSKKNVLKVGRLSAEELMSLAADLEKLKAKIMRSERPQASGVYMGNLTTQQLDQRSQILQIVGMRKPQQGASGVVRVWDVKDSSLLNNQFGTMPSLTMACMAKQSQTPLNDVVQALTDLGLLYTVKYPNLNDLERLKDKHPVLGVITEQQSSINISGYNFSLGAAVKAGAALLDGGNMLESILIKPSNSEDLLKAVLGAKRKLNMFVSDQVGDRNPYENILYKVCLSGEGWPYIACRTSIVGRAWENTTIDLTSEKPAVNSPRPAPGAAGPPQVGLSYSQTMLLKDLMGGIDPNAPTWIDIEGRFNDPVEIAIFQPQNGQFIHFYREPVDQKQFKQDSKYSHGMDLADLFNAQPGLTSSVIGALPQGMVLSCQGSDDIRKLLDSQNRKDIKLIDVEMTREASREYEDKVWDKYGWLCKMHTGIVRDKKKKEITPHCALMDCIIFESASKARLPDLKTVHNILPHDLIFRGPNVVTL
Chain of Parathyroid hormone/parathyroid hormone-related peptide receptor (Homo sapiens) (Q03431 whole entry, looked up): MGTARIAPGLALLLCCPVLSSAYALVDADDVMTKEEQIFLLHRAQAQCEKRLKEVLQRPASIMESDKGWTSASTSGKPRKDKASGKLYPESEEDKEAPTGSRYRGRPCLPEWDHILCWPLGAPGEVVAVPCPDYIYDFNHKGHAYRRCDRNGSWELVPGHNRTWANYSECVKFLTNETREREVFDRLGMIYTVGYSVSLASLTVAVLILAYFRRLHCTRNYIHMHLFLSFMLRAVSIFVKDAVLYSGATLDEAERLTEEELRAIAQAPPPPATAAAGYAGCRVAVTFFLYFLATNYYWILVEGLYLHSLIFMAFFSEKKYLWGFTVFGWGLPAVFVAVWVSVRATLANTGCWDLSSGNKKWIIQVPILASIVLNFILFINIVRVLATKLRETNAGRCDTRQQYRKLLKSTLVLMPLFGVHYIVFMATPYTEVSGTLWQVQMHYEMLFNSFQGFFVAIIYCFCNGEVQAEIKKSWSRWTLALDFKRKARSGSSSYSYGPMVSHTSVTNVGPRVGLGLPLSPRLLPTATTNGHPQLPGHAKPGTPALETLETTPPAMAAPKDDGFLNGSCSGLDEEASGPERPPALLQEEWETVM

In the case of `C[C@@H](C1=C(CCN(C)C)Cc2ccccc21)c1ccccn1`, the Potency entry in [1] and in test [2] was “inactive” throughout.

`CC(C(O)c1ccccc1)N(C)CCOC(c1ccccc1)c1ccccc1` (configuration not stated): the Potency entry in test [1] is “inactive”.

Regarding `NC(=O)CN1CCCC1=O`, the result in [3] and in [4] was inactive. The Potency result in [1], in test [2], in test [5], in test [6], in [7] and in [8] was “inactive” each time. The Potency entry in test [9], in test [10], in test [11], in [12], in test [13] and in test [14] was “inactive” in each case. Besides, the Potency result in test [15], in [16], in test [17], in test [18] and in test [19] was “inactive” each time.

As for `OC[C@H]1O[C@@H](n2cnc3c(=S)nc[nH]c32)[C@H](O)[C@@H]1O`, in test [1], the Potency entry was “inactive”.

In the case of `O=C(O)c1nn(Cc2ccc(Cl)cc2Cl)c2ccccc12`, the outcome in test [3] and in test [4] was inactive. In addition, the Potency entry in test [1], in [2], in test [5], in [6], in test [7] and in [8] was “inactive” in each case. Moreover, the Potency result in [9], in test [10], in test [11], in test [12], in test [13] and in test [14] was “inactive” throughout. Moreover, the Potency result in test [15], in test [16], in [17], in test [18], in [20] and in test [19] was “inactive” throughout.

For `CCN(CC)CCNc1ccc(CO)c2sc3ccccc3c(=O)c12`, the Potency result in test [1] is “inactive”.

Take `CCN(CC)CCOc1ccc2c(c1)C(=O)c1cc(OCCN(CC)CC)ccc1-2`: the Potency entry in test [1] is “inactive”.

For the compound `COC(=O)[C@H]1[C@H]2C[C@@H]3c4[nH]c5cc(OC)ccc5c4CCN3C[C@H]2C[C@@H](OC(=O)/C=C/c2ccc(O)c(OC)c2)[C@@H]1OC`, the Potency result in test [1] was “inactive”.

For `COCCOC(=O)C1=C(C)NC(C)=C(C(=O)OC/C=C/c2ccccc2)C1c1cccc([N+](=O)[O-])c1` (configuration not stated), the Potency result in test [1], in test [2] and in test [5] was “inactive” in each case.

For the compound `O=C(Nc1ncc([N+](=O)[O-])s1)c1cccs1`, the Potency entry in [1], in test [2] and in [5] was “inactive” each time.

On to `Cc1c(C(=O)NN2CCCCC2)nn(-c2ccc(Cl)cc2Cl)c1-c1ccc(Cl)cc1`, for which the Potency entry in test [1], in test [2] and in [5] was “inactive” in each case.

For the compound `C=CCNc1nc(NCC=C)nc(N2CCN(C(c3ccc(F)cc3)c3ccc(F)cc3)CC2)n1`, the Potency entry in test [1], in test [2] and in test [5] was “inactive” throughout.

Consider `Oc1c(Cl)cc(Cl)cc1Sc1cc(Cl)cc(Cl)c1O`, for which the Potency result in [1] and in test [2] was “inactive” throughout.

As to `CCN(CC)CCCC(C)Nc1c2ccc(Cl)cc2nc2ccc(OC)cc12` (configuration not stated), the Potency entry in test [1] is “inactive”.

For `c1ccc(-c2ccc(C(c3ccccc3)n3ccnc3)cc2)cc1` (configuration not stated), the Potency result in test [1], in [2] and in [5] was “inactive” each time.

Regarding `CCCCC(CC)COC(=O)C(C#N)=C(c1ccccc1)c1ccccc1` (configuration not stated), in test [1], the Potency entry was “inactive”.

In the case of `COC(=O)C1=C(C)NC(C)=C(C(=O)OC(C)(C)CN(C)CCC(c2ccccc2)c2ccccc2)C1c1cccc([N+](=O)[O-])c1` (configuration not stated), the Potency result in test [1], in test [2] and in test [5] was “inactive” throughout.

For the compound `CCCCc1ccc2nc(NC(=O)OC)[nH]c2c1`, in test [1], the Potency entry was “inactive”. The results for the Potency in test [2] and in test [5] were 68.5 nM (active) and 38.5 nM (active), respectively.

As for `CCCCOc1cc(C(=O)NCCN(CC)CC)c2ccccc2n1`, the Potency result in test [1] and in test [2] was “inactive” throughout.

On to `COC(=O)C1=CCCN(C)C1`, for which the outcome in [3] and in test [4] was inactive. In addition, the Potency entry in [1], in [2], in [5], in test [6], in test [7] and in test [8] was “inactive” in each case. Besides, the Potency entry in test [9], in test [10], in test [12], in test [13], in [14] and in [15] was “inactive” throughout. Also, the Potency entry in test [16], in test [17], in test [18] and in [19] was “inactive” each time.

Take `CC(C)=CCC/C(C)=C/CC/C(C)=C/C(=O)OCC(=O)[C@@]1(O)CC[C@H]2[C@@H]3CCC4=CC(=O)C=C[C@]4(C)[C@H]3[C@@H](O)C[C@@]21C`: the Potency result in [1], in [2], in test [5] and in [6] was “inactive” each time.

With `CC(=O)Oc1ccc(C2(c3ccc(OC(C)=O)cc3)Oc3ccccc3NC2=O)cc1`, the Potency result in [1] is “inactive”.

With `Cc1ccc2c(Br)cc(Br)c(O)c2n1`, the Potency result in test [1] was “inactive”.

As for `O=C(O)C(Cc1cc(I)c(O)c(I)c1)c1ccccc1` (configuration not stated), the Potency entry in test [1] was “inactive”.

As for `CCNC(=O)N1CCN(CCCC(c2ccc(F)cc2)c2ccc(F)cc2)CC1`, the Potency entry in test [1], in test [2] and in test [5] was “inactive” in each case.

Consider `CCOC(=O)C1=C(C)NC(C)=C(C(=O)OCC)C1c1ccccc1/C=C/C(=O)OC(C)(C)C`, for which the Potency result in test [1], in [2] and in [5] was “inactive” throughout.

For the compound `COc1ccc(/C=C/C(=O)c2ccc(OC)cc2OC)cc1`, the Potency entry in test [1], in test [2] and in [5] was “inactive” each time.

Turning to `Nc1nc2ccccc2n1Cc1ccc(F)cc1`, the Potency entry in [1] and in [2] was “inactive” in each case.

`NC(=O)C1(N2CCCCC2)CCN(CCCN2c3ccccc3CCc3ccc(Cl)cc32)CC1`: in test [1], the Potency result is “inactive”.

For the compound `COC(=O)Nc1nc2ccc(Sc3ccccc3)cc2[nH]1`, in test [1], the Potency result is “inactive”. The Potency in test [2] and in [5] was 5440 nM (active) in each case.

With `CC(=C(CCOC(=O)C(C)C)SSC(CCOC(=O)C(C)C)=C(C)N(C=O)Cc1cnc(C)nc1N)N(C=O)Cc1cnc(C)nc1N`, the Potency result in test [1] and in [2] was “inactive” each time.

`CC(C)=CCNc1ncnc2c1ncn2[C@@H]1O[C@H](CO)[C@@H](O)[C@H]1O`: the Potency entry in [1] is “inactive”.

Turning to `CN1CCCC(CC2c3ccccc3Sc3ccccc32)C1` (configuration not stated), the Potency entry in test [1] was “inactive”.
